The values below come from PubChem BioAssay AID588689 (Southern Research Specialized Biocontainment Screening …, 2011).

Each structure is given as a SMILES string. Out of some 340,000 compounds screened, about 1,000 (0.29%) were called active. Rule as the data show it: inconclusive = inhibition above about 29% without an active follow-up result; inactive = below that. Only a sample is shown. Measured potencies and affinities stand elsewhere.

This assay deals with Genome polyprotein (Dengue virus type 2 (strain 16681-PDK53)) (UniProt P29991). The experiment in a line: Dengue-2 NS5 methyltransferase inhibitors, primary screen, biochemical, confirmation dose response (AID 588689). The conditions noted are these: Dengue-2 NS5 methyltransferase capping enzyme assay, at 25 µM, stronger effect = higher value.
Where [1] appears, read: measured here: pilot screen replicate inhibition.

Broadly, the inhibition is the drop in the measured response relative to a control, in per cent. As for `O=Nc1c(-c2ccccc2)n(O)[n+]([O-])c1-c1ccccc1`, the inhibition was -16.7% (inactive). For `COc1cccc(CN2CC(C(=O)NCCN3CCOC3=O)CCC2=O)c1` (stereo not drawn), the inhibition was -9.76% (inactive). As to `COC(=O)C1=CN(c2ccc(OC)cc2)C=C(C(=O)OC)C1c1ccc([N+](=O)[O-])cc1`, the inhibition was -9.75% (inactive). Consider `Cc1ccc(Cn2nnc(C(=O)Nc3cccc(C)c3C)c2N)cc1`, for which the inhibition is -0.68% (inactive). On to `Cc1cccc(S(=O)(=O)Nc2ccc(-n3c(C)nc4ccccc4c3=O)cc2)c1`, for which the inhibition is -5.8% (inactive).

`C=CCOc1ccc(S(C)(=O)=O)cc1`: the inhibition was 1.32% (inactive).

Turning to `CSc1nc(O)c(C(c2ccccc2)c2c(O)nc(SC)[nH]c2=O)c(=O)[nH]1`, the inhibition was -1.55% (inactive). Take `CSc1nc(Cl)c(Cc2ccc(OC(C)C)cc2)c(N(C)C)n1`: the inhibition was -2.55% (inactive). Consider `CSc1nc(O)c(C(c2ccc(C)cc2)c2c(O)nc(SC)[nH]c2=O)c(=O)[nH]1`, for which the inhibition was 5.27% (inactive). Besides, under setting [1], the inhibition is 4.26%. In the case of `C=CCOc1ccc(Oc2cc(C)nc(SC)n2)nn1`, the inhibition was -6.11% (inactive). Consider `COc1nc(SC)nc(Cl)c1Cc1ccc(OC(C)C)cc1`, for which the inhibition was -6.55% (inactive). On the same count and under the same terms, with `CN1CCN(C(=O)/C(=C/c2cn(S(=O)(=O)N(C)C)c3ccccc23)NC(=O)c2ccccc2F)CC1` the figure was -5.9% (inactive); with `CCC(C(=O)Nc1cccnc1)n1c(=O)[nH]c2ccccc2c1=O` (stereo not drawn), -5.9% (inactive). Still for that read-out and setting: with `Cc1ccc(NC(=O)C2CCCN(C(=O)Nc3ccc(F)cc3)C2)cc1` (stereo not drawn) the figure was -4.13% (inactive); with `Cc1cc(=O)[nH]c(-c2cccs2)n1`, 10.8% (inactive). The same measure, in the same setting: with `CC[C@H](C)Cc1cn([C@@H](CCCN=C(NC(=O)OC(C)(C)C)NC(=O)OC(C)(C)C)C(=O)NCCCCCCCCCCC(=O)N2CCN(C(=O)OC(C)(C)C)CC2)nn1` the figure was -0.83% (inactive). For `Cc1csc(N(C(=O)c2cccc(S(=O)(=O)N(C)C)c2)c2ccccc2)n1`, the inhibition is -1.38% (inactive). As to `CCC(C(=O)OCC(=O)Nc1ccc2[nH]c(=O)[nH]c2c1)c1ccccc1` (stereo not drawn), the inhibition is 2.16% (inactive). On to `COc1ccc(N(CC(=O)NCCSCc2ccco2)S(=O)(=O)c2ccccc2)cc1`, for which the inhibition is -3.68% (inactive).

Consider `Fc1cccc(/C=N/Nc2nccnc2Cl)c1`, for which the inhibition was -2.31% (inactive). For the molecule `Cc1ccccc1S(=O)(=O)N1[C@@H](c2ccccc2)C(C(=O)O)=CC[C@H]1c1ccc(Cl)cc1`, the inhibition was 12.8% (inactive). For the molecule `Cc1ccc([C@H]2C(C(=O)O)=CC[C@@H](c3ccc(C)cc3)N2S(=O)(=O)c2ccccc2C)cc1`, the inhibition was 13.7% (inactive). In the case of `Cc1ccccc1S(=O)(=O)N1[C@@H](c2ccc(Cl)cc2)C(C(=O)O)=CC[C@H]1c1ccc(Cl)cc1`, the inhibition was 23.8% (inactive). Besides, the inhibition under setting [1] was 2.15%.

With `Cc1ccc([C@@H]2CC=C(C(=O)O)[C@H](c3ccccc3)N2S(=O)(=O)c2ccccc2C)cc1`, the inhibition is 11.1% (inactive).

`COc1cccc(NC(=O)c2ccc(N3C(=O)C4CC=CCC4C3=O)cc2)c1` (stereo not drawn): the inhibition is 0.77% (inactive). For `CN(C)C(CNC(=O)C1CCN(S(=O)(=O)c2cccc(C(F)(F)F)c2)CC1)c1ccccc1` (stereo not drawn), the inhibition was 0% (inactive). For `O=C(COc1ccc(F)c(Cl)c1)Nc1ccc(N2CCOCC2)cc1`, the inhibition is -11.9% (inactive).

For `Cc1c(N2C(=O)/C(=C3\C(=O)N(CC(=O)O)c4ccccc43)SC2=S)c(=O)n(-c2ccccc2)n1C`, the inhibition was 36.3% (inactive). Consider `CCCC(C(=O)O)N1C(=O)/C(=C/c2cccn2C)SC1=S` (stereo not drawn), for which the inhibition is -53.1% (inactive). Consider `CN1C(=O)/C(=C2\SC(=S)N(C(CCC(=O)O)C(=O)O)C2=O)c2ccccc21` (stereo not drawn), for which the inhibition is 8.73% (inactive).

Turning to `O=C(O)C(Cc1ccc(O)cc1)N1C(=O)c2ccccc2C1=O` (stereo not drawn), the inhibition is -2.65% (inactive). Take `O=C(Nc1ccccc1)N1CCNCC1`: the inhibition was -6.32% (inactive). On the same count and under the same terms, with `CC1(C)OC1(C#N)c1ccccc1` (stereo not drawn) the figure was -5.44% (inactive); with `CCN(CC)S(=O)(=O)c1ccc(Nc2ccc(-c3ccc4c(c3)OCCO4)nn2)cc1`, -4.94% (inactive). Regarding `CC(=O)N1CCN(c2ccc(NC(=S)NC(=O)c3ccc(C)c([N+](=O)[O-])c3)cc2)CC1`, the inhibition was -2.35% (inactive). Take `O=C(NC(=O)c1cc([N+](=O)[O-])ccc1Cl)C1=C(N2CCCC2)COC1=O`: the inhibition was -8.37% (inactive). On the same count and under the same terms, with `Cn1c(=N)c(S(=O)(=O)c2ccccc2)cc2c(=O)n3ccccc3nc21` the figure was -8.12% (inactive).

In the case of `CCOC(=O)C1(C)/C(=N/Nc2ccccc2Cl)C(=O)C(=O)N1c1ccccc1` (stereo not drawn), the inhibition is -3.23% (inactive). As for `CCOC(=O)C1(C)/C(=N/Nc2ccc(Cl)cc2)C(=O)C(=O)N1c1ccccc1` (stereo not drawn), the inhibition is 3.28% (inactive).

In the case of `COC(C[C@@H](O)C[C@H](O)[C@@H](C)OCc1ccccc1)OC`, the inhibition was -8.19% (inactive). Consider `CC/C(=N/NC(=O)c1ccc2c(c1)OCO2)c1ccccc1O`, for which the inhibition was 3.08% (inactive). Consider `Cc1cccc(CN2CCN(CC(=O)N3CCCC3)C2=O)c1`, for which the inhibition is -5.66% (inactive).

In the case of `CC(=O)C1=C(O)C(=O)N(Cc2cccnc2)C1c1ccc(C(C)C)cc1` (stereo not drawn), the inhibition is -5.44% (inactive). Consider `CC(=O)C1=C(O)C(=O)N(c2cc(C(C)(C)C)on2)C1c1ccc(Br)cc1` (stereo not drawn), for which the inhibition is 13.1% (inactive).

Turning to `CC1=NNC(=O)C1C(c1ccccc1)C(C#N)C#N` (stereo not drawn), the inhibition was -4.84% (inactive). Take `Cc1cccc(CN2CCN(C(c3ccccc3)c3ccc(Cl)cc3)CC2)c1` (stereo not drawn): the inhibition was 2.93% (inactive). Still for that read-out and setting: with `CC1=NNC(=O)C1C(c1ccc(F)cc1)C(C#N)C#N` (stereo not drawn) the figure was -10.2% (inactive). The same measure, in the same setting: with `CC1=NN(Cc2ccccc2)C(=O)C1C(c1ccncc1)C(C#N)C#N` (stereo not drawn) the figure was 13.5% (inactive). Consider `S=C(N/N=C/c1ccc(Br)cc1)N1CCCCC1`, for which the inhibition is 2.36% (inactive). For `CC(C)c1ccc(S(=O)(=O)N2CCN(C(=O)CCNS(=O)(=O)c3ccccc3F)CC2)cc1`, the inhibition is 2.2% (inactive).

For the molecule `CCN1CCN(C(=O)/C=C/c2ccc(OC)cc2)CC1`, the inhibition was 0% (inactive). Also, the inhibition under setting [1] is -2.12%. `CCn1c([N+](=O)[O-])nc2c1c(=O)[nH]c(=O)n2C`: the inhibition is -10.1% (inactive). On the same count and under the same terms, with `Cc1ccc(SC(CC(=O)c2ccc(F)cc2)C(=O)O)cc1` (stereo not drawn) the figure was 0% (inactive).

Take `Cc1ccc(SC(CC(=O)c2ccc(C)cc2)C(=O)O)cc1` (stereo not drawn): the inhibition is 16.8% (inactive). In the case of `CSc1ccccc1OCc1cc(C(=O)N2CCN3CCCC3C2)no1` (stereo not drawn), the inhibition was -0.87% (inactive).
